The nature of assay [1]: ATG_E_Box_CIS: Attagene CIS-FACTORIAL HepG2 Assay for human Enhancer Box (E-box) (AID 2282936). Conditions: HepG2 E-box cis-reporter transcription, actives raise or lower the signal. In short, it runs like this: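 Measured 24 h post-dosing in HepG2 cells transfected with multiple cis-regulated reporter units, signal being reporter mRNA induction detected by fluorescent RT-PCR with capillary electrophoresis; gain or loss fitted against DMSO.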

Assay [2] is described as follows: ATG_M_61_CIS: Attagene CIS-FACTORIAL HepG2 Assay for M61 Transcription Factor (Internal Marker) (AID 2282937). The conditions noted are these: HepG2 Attagene CIS-FACTORIAL M61 internal marker reporter; actives raise or lower the signal. In short, it runs like this: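 HepG2 cells transiently transfected with multiplexed cis-promoter reporter units reporting endogenous transcription factor activity, measured 24 h after dosing. Reporter mRNA quantified by RT-PCR and capillary electrophoresis; bidirectional fit against DMSO baseline.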

Assay [3] is described as follows: ATG_EGR_CIS: Attagene CIS-FACTORIAL HepG2 Assay for human Early Growth Response 1 (EGR1) (AID 2282938). Conditions: HepG2 Attagene CIS-FACTORIAL EGR reporter mRNA; actives raise or lower the signal. The method, boiled down:
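HepG2 cells transiently transfected with cis-element-driven multiplexed reporter units, dosed for 24 h. EGR1-element reporter mRNA quantified by RT-PCR, 6-FAM labelling, HpaI digestion and capillary electrophoresis; bidirectional fit versus DMSO.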

Assay [4] in a line: ATG_M_19_CIS: Attagene CIS-FACTORIAL HepG2 Assay for M19 Transcription Factor (Internal Marker) (AID 2282939). The conditions noted are these: HepG2 Attagene CIS-FACTORIAL M19 internal marker reporter; actives raise or lower the signal. The method, boiled down:
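Readout: fluorescent reporter-transcript fragments by capillary electrophoresis after RT-PCR. Human HepG2 liver cells carried transfected MRTU constructs reporting endogenous transcription-factor activity; exposure 24 h. Gain or loss of signal fitted relative to DMSO.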

A short description of assay [5]: ATG_Ets_CIS: Attagene CIS-FACTORIAL HepG2 Assay for human Erythroblast Transformation Specific (ETS) (AID 2282941). Conditions: HepG2 ETS cis-reporter transcription, actives raise or lower the signal. In short, it runs like this:
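RT-PCR/capillary electrophoresis fluorescence read-out of reporter mRNA; HepG2 transient multi-reporter transfection; 24 h compound exposure; gain or loss of signal fitted bidirectionally relative to DMSO.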

For assay [6], the target named is Hepatocyte nuclear factor 3-beta (Homo sapiens) (UniProt Q9Y261). As to the kind of experiment: ATG_FoxA2_CIS: Attagene CIS-FACTORIAL HepG2 Assay for human Forkhead box A2 (FOXA2) (AID 2282942). The conditions noted are these: HepG2 cis-reporter transcription factor activity, 24 h; actives raise or lower the signal. The method, boiled down: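 HepG2 transiently transfected with a multiplexed cis-promoter reporter library read endogenous FOXA2 activity. After 24 h compound exposure, reporter mRNA was quantified by RT-PCR, HpaI digestion and capillary electrophoresis. Bidirectional fit against DMSO.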

Assay [7] can be described thus: ATG_FoxO_CIS: Attagene CIS-FACTORIAL HepG2 Assay for human Forkhead box O (FoxO) (AID 2282943). The conditions noted are these: HepG2 Attagene cis-reporter, FoxO element, mRNA; actives raise or lower the signal. In short, it runs like this: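 HepG2 cells transiently transfected with cis-promoter-driven multiple reporter transcription units; 24 h after chemical dosing, reporter mRNA quantified by RT-PCR, fluorescent primer extension, HpaI digestion and capillary electrophoresis. Bidirectional fitting versus DMSO baseline.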

Assay [8] in a line: ATG_GATA_CIS: Attagene CIS-FACTORIAL HepG2 Assay for human GATA Binding Protein (AID 2282944). Conditions: HepG2 GATA cis-element reporter, Attagene multiplex mRNA; actives raise or lower the signal. The method, boiled down:
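Read-out: fluorescent reporter mRNA fragments resolved by capillary electrophoresis after RT-PCR. Human liver HepG2 cells carried transiently transfected cis-regulated reporter constructs; chemicals incubated 24 h; gain or loss of signal fitted relative to DMSO.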

Assay [9] can be described thus: ATG_GLI_CIS: Attagene CIS-FACTORIAL HepG2 Assay for human Zinc Finger Protein GLI1 (AID 2282945). The conditions noted are these: HepG2, Attagene cis-factorial reporter mRNA, GLI element; actives raise or lower the signal. In short, it runs like this:
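HepG2 cells transiently transfected with cis-promoter multiplexed reporter units report endogenous transcription factor activity. After 24 h chemical exposure, reporter mRNA was quantified by RT-PCR, 6-FAM labelling, HpaI digestion and capillary electrophoresis, with bidirectional fitting against DMSO.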

A short description of assay [10]: ATG_GRE_CIS: Attagene CIS-FACTORIAL HepG2 Assay for human Glucocorticoid Response Elements (GRE) (AID 2282947). Conditions: HepG2 GRE cis-reporter, Attagene multiplex mRNA; actives raise or lower the signal. In short, it runs like this:
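HepG2, transient cis-reporter transfection, 24 h. Reporter mRNA: RT-PCR then CE, fluorescence. Fit both directions vs DMSO.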

A short description of assay [11]: ATG_ISRE_CIS: Attagene CIS-FACTORIAL HepG2 Assay for human Interferon Regulatory Factor 1 (IRF1) binding to an Interferon-Stimulated Response Element (ISRE) (AID 2282948). The conditions noted are these: HepG2 ISRE cis-reporter (Attagene), mRNA transcription readout; actives raise or lower the signal. The method, boiled down:
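Read-out: fluorescent RT-PCR products resolved by capillary electrophoresis, reporting endogenous transcription factor activity via ISRE-driven reporter mRNA in transfected HepG2 cells dosed for 24 h; gain or loss fitted relative to DMSO.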

A short description of assay [12]: ATG_M_32_CIS: Attagene CIS-FACTORIAL HepG2 Assay for M32 Transcription Factor (Internal Marker) (AID 2282949).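 Further: background control marker of the multiplexed CIS panel rather than a real target.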 The conditions noted are these: HepG2 Attagene cis-factorial M32 reporter, mRNA; actives raise or lower the signal. In short, it runs like this: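 Using DMSO as baseline, bidirectional curve fits were applied to reporter mRNA signals. These came from transiently transfected HepG2 cells exposed for 24 h, with RNA analysed by RT-PCR, FAM primer extension, HpaI digestion and CE.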

The nature of assay [13]: ATG_M_06_CIS: Attagene CIS-FACTORIAL HepG2 Assay for M06 Transcription Factor (Internal Marker) (AID 2282950). Conditions: HepG2 Attagene CIS-FACTORIAL M06 internal marker reporter; actives raise or lower the signal. The method, boiled down: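 Terse: HepG2, transient MRTU transfection (FuGene 6), 24 h dosing; total RNA, oligo(dT) RT, PCR, FAM label, HpaI cut, capillary electrophoresis; bidirectional fit vs DMSO baseline; background-control endpoint.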

Assay [14] concerns the target Hypoxia-inducible factor 1-alpha (Homo sapiens) (UniProt Q16665). As to the kind of experiment: ATG_HIF1a_CIS: Attagene CIS-FACTORIAL HepG2 Assay for human Hypoxia Inducible Factor 1 (HIF1A) (AID 2282951). Conditions: HepG2 Attagene cis-factorial HIF1a reporter transcription; actives raise or lower the signal. The method, boiled down: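 HepG2 cells transiently transfected with multiple cis-regulated reporter transcription units measure endogenous transcription factor activity. After 24 h exposure, reporter mRNA is quantified by RT-PCR with 6-FAM labelling, HpaI digestion and capillary electrophoresis. Bidirectional fitting against DMSO.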

Assay [15] deals with Hepatocyte nuclear factor 6 (Homo sapiens) (UniProt Q9UBC0). As to the kind of experiment: ATG_HNF6_CIS: Attagene CIS-FACTORIAL HepG2 Assay for human Hepatocyte Nuclear Factor 6 (HNF6) (AID 2282952). The conditions noted are these: HepG2 Attagene cis-factorial HNF6 reporter transcription; actives raise or lower the signal. In short, it runs like this: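 Twenty-four-hour chemical treatment of reporter-transfected HepG2 cells precedes RNA isolation, DNase-treated reverse transcription and PCR of reporter sequences. Labelled fragments are sized by capillary electrophoresis and fitted bidirectionally versus DMSO.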

The target in assay [16] is Heat shock factor protein 1 (Homo sapiens) (UniProt Q00613). Briefly: ATG_HSE_CIS: Attagene CIS-FACTORIAL HepG2 Assay for human Heat Shock Transcription Factor 1 (HSE) (AID 2282953). The conditions noted are these: HepG2 HSE cis-reporter, Attagene RNA transcription; actives raise or lower the signal. In short, it runs like this:
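Read-out: fluorescence of reporter-specific RT-PCR fragments separated by capillary electrophoresis. HepG2 carrying transfected cis-element reporter units; 24 h dosing; activity fitted in both directions relative to DMSO baseline.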

Assay [17] in a line: ATG_MRE_CIS: Attagene CIS-FACTORIAL HepG2 Assay for human Metal Responsive Element (MRE) (AID 2282954). The conditions noted are these: HepG2 MRE cis-reporter transcription, Attagene multiplex; actives raise or lower the signal. The method, boiled down: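 Readout: capillary electrophoresis of 6-FAM-labelled, HpaI-digested RT-PCR reporter products. System: HepG2 cells carrying transient multiplexed cis reporters, dosed 24 h. Analysis: bidirectional fit, DMSO baseline.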

Assay [18] is described as follows: ATG_ERE_CIS: Attagene CIS-FACTORIAL HepG2 Assay for Estrogen Response Element (ERE) (AID 2282940). Conditions: HepG2 ERE cis-reporter, Attagene RNA transcript; actives raise or lower the signal. In short, it runs like this: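 Readout: reporter mRNA induction by RT-PCR, FAM-labelled primer extension, HpaI digestion and capillary electrophoresis, 24 h after dosing transfected HepG2 cells. Endogenous transcription factors act on cis-element-regulated reporters. Gain or loss fitted against DMSO.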

A short description of assay [19]: ATG_PBREM_CIS: Attagene CIS-FACTORIAL HepG2 Assay for human Phenobarbital-responsive Enhancer Module (PBREM) (AID 2282955). Conditions: HepG2 PBREM cis-reporter, Attagene multiplexed transcription; actives raise or lower the signal. In short, it runs like this: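 HepG2 cells transiently transfected with multiple cis-regulated reporter units measure endogenous transcription factor activity; 24 h compound exposure. Reporter mRNA quantified by RT-PCR, fluorescent labelling, HpaI digestion and capillary electrophoresis; bidirectional fit versus DMSO.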

In assay [20] the target is Bile acid receptor (Homo sapiens) (UniProt Q96RI1). Briefly: ATG_IR1_CIS: Attagene CIS-FACTORIAL HepG2 Assay for human Nuclear Receptor Subfamily 1 Group H Member 4 (NR1H4), IR1 submotif (AID 2282946). Conditions: IR1 reporter transcription, actives raise or lower the signal. The method, boiled down:
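Readout: reporter transcript levels by RT-PCR with fluorescent capillary electrophoresis, from HepG2 cells transiently transfected with multiplexed cis-regulated reporters and dosed 24 h. Gain- or loss-of-signal fitted versus DMSO negative control.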

Activity calls are given as the source filed them. How the source made its calls: active means hit-call score of the fitted dose curve at least 0.9, where 1 is the maximum; inactive means score below 0.9.

Hepatocyte nuclear factor 6 (Homo sapiens), sequence (Q9UBC0 whole entry, looked up, the tested form may be a part): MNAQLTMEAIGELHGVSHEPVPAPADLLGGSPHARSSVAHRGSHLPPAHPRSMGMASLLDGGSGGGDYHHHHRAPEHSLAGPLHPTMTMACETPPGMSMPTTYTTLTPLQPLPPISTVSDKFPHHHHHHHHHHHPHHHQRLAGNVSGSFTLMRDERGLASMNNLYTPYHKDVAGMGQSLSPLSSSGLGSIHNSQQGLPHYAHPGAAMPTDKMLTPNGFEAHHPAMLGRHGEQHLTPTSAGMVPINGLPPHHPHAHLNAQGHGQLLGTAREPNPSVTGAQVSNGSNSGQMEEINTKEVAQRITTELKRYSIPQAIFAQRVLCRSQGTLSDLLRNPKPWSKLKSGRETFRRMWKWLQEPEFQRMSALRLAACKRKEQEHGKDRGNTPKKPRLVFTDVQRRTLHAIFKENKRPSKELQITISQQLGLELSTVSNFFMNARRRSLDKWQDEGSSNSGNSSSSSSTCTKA
Heat shock factor protein 1 (Homo sapiens), sequence (Q00613 whole entry, looked up, the tested form may be a part): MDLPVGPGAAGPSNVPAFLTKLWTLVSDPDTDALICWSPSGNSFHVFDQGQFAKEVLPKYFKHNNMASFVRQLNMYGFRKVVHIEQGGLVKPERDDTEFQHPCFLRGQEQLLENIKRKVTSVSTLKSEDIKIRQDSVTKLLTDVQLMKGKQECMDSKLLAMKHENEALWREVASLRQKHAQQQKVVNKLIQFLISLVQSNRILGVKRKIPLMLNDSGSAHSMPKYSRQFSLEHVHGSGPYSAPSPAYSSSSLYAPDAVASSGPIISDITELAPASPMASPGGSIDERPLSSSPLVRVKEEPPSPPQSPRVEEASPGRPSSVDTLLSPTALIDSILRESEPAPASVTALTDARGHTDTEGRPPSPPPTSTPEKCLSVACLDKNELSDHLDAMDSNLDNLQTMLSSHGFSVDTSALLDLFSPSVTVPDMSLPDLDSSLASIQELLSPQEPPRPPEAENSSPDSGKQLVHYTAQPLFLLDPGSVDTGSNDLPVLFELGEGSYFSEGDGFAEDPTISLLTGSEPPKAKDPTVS
Hypoxia-inducible factor 1-alpha (Homo sapiens), sequence (Q16665 whole entry, looked up): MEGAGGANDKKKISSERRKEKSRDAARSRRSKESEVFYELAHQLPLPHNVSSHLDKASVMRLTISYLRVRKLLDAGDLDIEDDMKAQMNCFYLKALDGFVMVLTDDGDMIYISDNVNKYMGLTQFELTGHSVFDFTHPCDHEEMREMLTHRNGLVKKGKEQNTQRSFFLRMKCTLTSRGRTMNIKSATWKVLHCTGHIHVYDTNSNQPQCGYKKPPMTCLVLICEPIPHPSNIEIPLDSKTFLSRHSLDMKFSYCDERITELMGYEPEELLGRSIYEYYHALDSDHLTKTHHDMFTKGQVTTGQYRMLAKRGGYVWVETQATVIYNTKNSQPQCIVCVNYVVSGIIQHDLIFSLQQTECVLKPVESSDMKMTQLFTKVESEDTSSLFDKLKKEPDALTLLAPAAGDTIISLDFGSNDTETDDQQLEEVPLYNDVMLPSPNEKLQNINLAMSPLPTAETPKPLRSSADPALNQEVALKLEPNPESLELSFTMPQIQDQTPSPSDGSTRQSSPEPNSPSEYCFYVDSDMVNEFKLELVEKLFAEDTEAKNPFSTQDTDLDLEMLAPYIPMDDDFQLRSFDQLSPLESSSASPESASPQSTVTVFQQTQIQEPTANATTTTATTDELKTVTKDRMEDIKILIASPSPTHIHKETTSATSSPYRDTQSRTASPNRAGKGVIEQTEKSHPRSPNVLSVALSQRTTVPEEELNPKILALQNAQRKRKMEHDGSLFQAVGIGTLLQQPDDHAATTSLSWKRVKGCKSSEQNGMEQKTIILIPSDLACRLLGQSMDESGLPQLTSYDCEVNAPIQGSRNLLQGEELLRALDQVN
Bile acid receptor (Homo sapiens), sequence (Q96RI1 whole entry, looked up): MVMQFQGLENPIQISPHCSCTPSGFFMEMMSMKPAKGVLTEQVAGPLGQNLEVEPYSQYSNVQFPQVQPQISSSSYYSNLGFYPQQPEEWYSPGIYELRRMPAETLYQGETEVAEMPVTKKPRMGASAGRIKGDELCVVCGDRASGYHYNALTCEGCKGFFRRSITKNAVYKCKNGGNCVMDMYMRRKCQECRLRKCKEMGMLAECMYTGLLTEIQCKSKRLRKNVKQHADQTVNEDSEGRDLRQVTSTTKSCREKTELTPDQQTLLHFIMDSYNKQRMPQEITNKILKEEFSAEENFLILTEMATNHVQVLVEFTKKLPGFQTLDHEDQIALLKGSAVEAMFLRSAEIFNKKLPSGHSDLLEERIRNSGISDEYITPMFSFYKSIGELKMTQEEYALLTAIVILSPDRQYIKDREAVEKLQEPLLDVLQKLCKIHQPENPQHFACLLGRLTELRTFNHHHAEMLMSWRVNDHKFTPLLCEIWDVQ
Hepatocyte nuclear factor 3-beta (Homo sapiens), sequence (Q9Y261 whole entry, looked up): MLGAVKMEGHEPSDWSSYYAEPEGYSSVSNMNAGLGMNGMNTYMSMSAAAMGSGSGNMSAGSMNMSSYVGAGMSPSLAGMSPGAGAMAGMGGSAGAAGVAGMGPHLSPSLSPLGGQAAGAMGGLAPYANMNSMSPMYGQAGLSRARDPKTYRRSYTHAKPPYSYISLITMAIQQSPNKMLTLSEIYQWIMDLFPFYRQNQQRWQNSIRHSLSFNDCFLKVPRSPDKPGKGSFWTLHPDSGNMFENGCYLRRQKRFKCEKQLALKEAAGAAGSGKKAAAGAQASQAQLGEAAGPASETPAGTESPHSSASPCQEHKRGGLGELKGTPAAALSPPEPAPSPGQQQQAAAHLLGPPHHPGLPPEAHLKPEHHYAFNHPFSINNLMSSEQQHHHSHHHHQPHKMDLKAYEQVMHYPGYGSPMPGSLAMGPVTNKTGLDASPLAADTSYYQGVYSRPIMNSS

Take `CCCCOC(=O)CCCCC(=O)OCCCC`: the result in assay [1], in assay [2], in assay [3], in [4], in assay [5] and in assay [6] was inactive. For the same compound, the compound was called inactive in assay [7], in assay [8], in assay [9], in assay [11], in [12] and in assay [13]. In addition, the compound was classed as inactive in [14], in assay [15], in assay [16] and in [17]. Further, the concentration at half-maximal activity (AC50) in assay [10] was 178 µM (active).

On to `CCCCCCCCCCCCCCOS(=O)(=O)O`, for which the outcome in [1], in [2], in [3], in [4], in [18] and in assay [5] was inactive. In addition, the outcome in assay [6], in [7], in assay [8], in assay [11], in assay [12] and in assay [13] was inactive. Further, the result in [14], in assay [15], in assay [16], in assay [17] and in assay [19] was inactive.

As to `O=C1c2c(O)cccc2Cc2cccc(O)c21`, the result in assay [1], in assay [2], in assay [3], in assay [4], in [5] and in assay [6] was inactive. Besides, the result in assay [7], in assay [8], in assay [9], in assay [20], in [11] and in [12] was inactive. For the same compound, the outcome in assay [13], in assay [15], in assay [16], in assay [17] and in assay [19] was inactive. Moreover, the AC50 in assay [14] is 26.6 µM (active).

Turning to `Cn1cnc2c1c(=O)[nH]c(=O)n2C`, the outcome in [1], in [2], in assay [3], in assay [4], in assay [5] and in [6] was inactive. For the same compound, the compound was called inactive in assay [7], in assay [8], in [9], in assay [20], in assay [10] and in assay [11]. The outcome in assay [12], in [13], in [15], in assay [16], in [17] and in [19] was inactive.

With `CC(C)COC(=O)CCCCC(=O)OCC(C)C`, the outcome in [1], in assay [2], in [3], in assay [4], in [5] and in [6] was inactive. Further, the compound was called inactive in [7], in [8], in assay [9], in [20], in assay [11] and in [12]. Also, the compound was classed as inactive in assay [13], in [14], in assay [15], in [16] and in [17].

With `C=CCc1ccc(OC)c(OC)c1`, the outcome in assay [1], in [2], in [3], in [4], in assay [5] and in [6] was inactive. Further, the call in assay [7], in assay [8], in [9], in assay [20], in [11] and in assay [12] was inactive. Further, the outcome in assay [13], in assay [15], in assay [16] and in assay [17] was inactive. In addition, the concentration at half-maximal activity (AC50) in assay [14] was 0.0538 µM (active).

Consider `C/C=C/c1ccc(OC)cc1`, for which the outcome in [1], in assay [2], in [3], in [4], in assay [5] and in [6] was inactive. Also, the call in [7], in assay [8], in assay [9], in [11], in assay [12] and in [13] was inactive. Also, the compound was classed as inactive in [14], in assay [15], in assay [16], in [17] and in assay [19].

Take `CCCCCCCCCC[N+](C)(C)[O-]`: the result in assay [1], in [2], in assay [3], in [4], in assay [18] and in [5] was inactive. Besides, the call in [6], in assay [7], in assay [8], in assay [11], in assay [12] and in assay [13] was inactive. Moreover, the result in assay [14], in [15], in assay [16] and in [17] was inactive.
